Assay outcomes (PubChem)
Only a selection was taken, and hits are over-represented in it overall.
SARS PLpro yeast: qHTS of Yeast-based Assay for SARS-CoV PLP; hit rate 0.19% among 330,000; S. cerevisiae expressing SARS-CoV PLpro, growth rescue; Potency, µM (top dose mostly 32.9 µM), for the others: top-dose activity, positive = growth rescue, most hits filed as activators; calls by dose curve; note: potency is the fitted concentration of half-maximal effect; 0% is about no effect; nearly all actives have a fitted effect of over 55% in size
AmpC inh detg: qHTS Inhibitors of AmpC Beta-Lactamase (assay with detergent); P00811; AmpC hydrolysis of nitrocefin, absorbance 480 nm, 0.01% Triton; Potency, µM (top dose mostly 114 µM), for the others: at the highest dose activity change, negative = inhibition, usual class: inhibitors; hit rate 0.041% among 370,000; AID 485294, 2010;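 note: potency is the fitted concentration of half-maximal effect; 0% = no-compound wells and -100% = no-enzyme wells; nearly all actives have a fitted effect of over 25% in size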
Target sequence (P00811 whole entry, looked up): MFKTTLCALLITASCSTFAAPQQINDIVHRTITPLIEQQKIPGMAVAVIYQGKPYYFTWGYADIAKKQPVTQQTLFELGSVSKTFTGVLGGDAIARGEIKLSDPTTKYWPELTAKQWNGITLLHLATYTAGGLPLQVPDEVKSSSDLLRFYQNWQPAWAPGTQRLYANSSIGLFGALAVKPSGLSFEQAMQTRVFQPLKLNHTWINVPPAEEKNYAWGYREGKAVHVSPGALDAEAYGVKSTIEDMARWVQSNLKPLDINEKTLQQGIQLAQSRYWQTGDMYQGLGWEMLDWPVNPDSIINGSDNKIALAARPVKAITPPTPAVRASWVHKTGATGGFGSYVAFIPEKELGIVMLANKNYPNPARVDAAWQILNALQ
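20 mM phosphate pH 7.0 + 0.01% (detergent screen) or 0.0001% Triton X-100; 5.3 nM AmpC reagent; cpd preinc 15 min RT; nitrocefin (800 uM stock) to start; A480 q20 s × 4 min; Activity was normalised to no-enzyme and no-compound control wells.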
AmpC inh no detg: qHTS Inhibitors of AmpC Beta-Lactamase (assay without detergent). P00811. AmpC nitrocefin hydrolysis, absorbance 480 nm, 0.0001% Triton. Potency, µM (titrated, usually from 57.1 µM), inactives show at the highest dose activity change, negative = inhibition, actives largely listed as inhibitors. hit rate 0.52% among 330,000. AID 485341, 2010;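 note: potency is the fitted concentration of half-maximal effect; plate controls were no compound for no effect and no enzyme for full effect; nearly all actives have a fitted effect of over 20% in size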
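20 mM phosphate pH 7.0 + 0.01% (detergent screen) or 0.0001% Triton X-100; 5.3 nM AmpC reagent; cpd preinc 15 min RT; nitrocefin (800 uM stock) to start; A480 q20 s × 4 min; Activity was normalised to no-enzyme and no-compound control wells.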
Cycloheximide cs: Cycloheximide Counterscreen for Small Molecule Inhibitors of Shiga Toxin; AID 2314, 2010; cell reporter, cycloheximide protein synthesis inhibition counterscreen; max response, %; hit rate 12% among 300,000; in the data active = max response mostly above about 13%, no sharp cut-off; inactive = mostly below about 14%; note: read at 38.3 µM for the half of the compounds with a filed dose; 0% is about no effect
Shiga inhibitor: A qHTS for Small Molecule Inhibitors of Shiga Toxin | Vero cells, Shiga toxin protein synthesis inhibition reporter | inhibition, % at 38.7 µM | hit rate 9.2% among 290,000; in the data active = inhibition mostly above about 28%, no sharp cut-off; inactive = mostly below about 43%; note: 0% is about no effect
AMA1-RON2 inh: qHTS for Inhibitors of AMA1-RON; Towards Development of Antimalarial Drug Lead: Primary Screen | hit rate 0.2% among 360,000 | Plasmodium falciparum AMA1 (3D7) - RON2 peptide interaction | Potency, µM (top dose mostly 58.2 µM), without a hit: top-dose activity change, negative = inhibition, actives largely listed as inhibitors | AID 720542, 2013 | AlphaScreen AMA1-biotinylated RON2 peptide binding;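 note: potency is the fitted concentration of half-maximal effect; 0% = vehicle wells and -100% = peptide control; nearly all actives have a fitted effect of over 45% in size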
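AMA1 (3D7) with his tag at 25 nM final met compounds first, then biotinylated RON2 peptide at 25 nM; detection used donor plus acceptor beads, 10 µg/mL apiece, read by AlphaScreen after 30 min at room temperature.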
* hit, by the source's call; i = inactive; ? = inconclusive; nt = no result shown. Unless noted, calls come from the whole dose curve; as a rule, active = well fitted curve in the direction sought with a large enough effect; inconclusive = small, poorly fitted or top-dose-only effect, or another doubt; inactive = no such curve, though single readings can be large; an effect the other way counts as inactive or inconclusive.

SMILES	SARS PLpro yeast	AmpC inh detg	AmpC inh no detg	Cycloheximide cs	Shiga inhibitor	AMA1-RON2 inh
C=CCc1c(C)nc(SCc2ccccc2)[nH]c1=O	-2%	-11%	-26%	16*	18	2%
Cc1nc(-n2nc(C)c(CCC(C)C)c2C)sc1C(=O)Nc1cccc(Cl)c1	nt	13%	nt	nt	nt	nt
COCCN1C2=C(C(=O)CC(C)(C)C2)C(c2ccc(O)c(OC)c2)C2=C1CC(C)(C)CC2=O	2%	?	-12%	-2	39	-1%
CC(/C=N/NC(=O)c1ccccc1F)c1ccccc1 (centres undefined)	-1%	-11%	-24%	30*	165*	10%
CSc1nc(Cl)cc(Nc2ccccc2N)n1	-6%	5%	-28%	19	5	0%
CC(=O)CSc1ncnc2c1cnn2-c1ccccc1	-1%	8%	-10%	36*	91*	-1%
C/C(CC(=O)Nc1ccc(Br)cc1)=N\NC(=O)Cc1csc(N)n1	0%	-4%	-12%	29*	27	149%
O=C(Nc1ccc(C(=O)O)cc1)/C(=C\c1ccc2c(c1)OCO2)NC(=O)c1ccco1	0%	5%	-21%	4	-5	2%
CCN(CC(=O)Nc1ccc(NC(C)=O)cc1)C(=O)/C=C/c1cn(-c2ccccc2)nc1-c1cccs1	2%	?	25µM*	nt	nt	-4%
Cc1cccn2c(=O)c3cc(C(=O)NCCN4CCOCC4)n(Cc4ccccc4)c3nc12	2%	-12%	0%	1	-13	nt
c1ccc(OCCOc2ncnc3ccccc23)cc1	0%	-12%	-20%	37*	93*	3%
C[C@@H]1CN([C@H](C)CO)C(=O)CCCn2nncc2CO[C@H]1CN(C)Cc1ccc(C(=O)O)cc1	nt	nt	nt	nt	nt	-4%
O=C(Nc1cccc(Cl)c1)c1ccc(NCC2CCCO2)c([N+](=O)[O-])c1 (centres undefined)	4%	-9%	-25%	-3	-11	16%
COc1cc(OC)c(C2CC(=O)N3CN(c4ccc(C)cc4)CSC3=C2C#N)cc1OC (centres undefined)	1%	?	-20%	12	41*	11%
COC(=O)CNC(=O)c1cccc(Cl)c1	-2%	2%	-10%	-2	-15	-2%
O=C(NCCOc1cccc2cccnc12)c1cccs1	0%	-10%	-20%	22	46*	-19%
CCN(CC)C(=O)CSc1nnc(-c2c[nH]c3ccccc23)o1	0%	?	0%	40*	nt	3%
O=C(CSc1ncnc2c1cnn2-c1cccc(Cl)c1)NCC1CCCO1 (centres undefined)	-5%	-4%	1%	-1	16	14%
O=C(Nc1ccc(N2CCCCC2)cc1)C(Cl)c1ccccc1 (centres undefined)	1%	4%	1%	46*	84	?
CCOC(=O)c1sc(Nc2ccc(F)cc2)nc1C	1%	5%	-17%	28*	80*	-15%
c1ccc(-c2sc3ccccc3c2-c2ccc(OCCN3CCCCC3)cc2)cc1	0%	nt	-12%	nt	nt	-22%
Cc1csc(NC(=O)CSc2nnc(-c3ccccc3)o2)n1	-4%	-1%	-19%	28*	52*	44%
CS(=O)(=O)N(CC(=O)Nc1ccccc1-c1ccccc1)c1cccc(F)c1	0%	-11%	34%	-1	-15	14%
Cc1ccc(NC(=O)C(C)N2C(=O)c3ccccc3C2=O)nc1 (centres undefined)	-1%	5%	-11%	-4	38	-21%
COc1ccccc1NC(CC(=O)c1ccccc1)C(=O)OCC(=O)c1ccc(F)cc1 (centres undefined)	-41%	-6%	-21%	49*	60*	-17%
SMILES	SARS PLpro yeast	AmpC inh detg	AmpC inh no detg	Cycloheximide cs	Shiga inhibitor	AMA1-RON2 inh
CC1(C)Cc2c(sc3ncn4nnnc4c23)CO1	-3%	?	-12%	-3	-21	nt
COc1cc(/C=N/NC(=O)C(=O)N2CCCCCC2)ccc1O	1%	1%	-3%	1	-17	7%
CCOc1cccc2cc(-c3cn4cc(C)ccc4n3)c(=O)oc12	-1%	2%	-18%	14	36*	-18%
Cc1cccc(NC(=O)Cn2ncc3c4ccccc4n(Cc4ccccc4)c3c2=O)c1C	nt	1%	nt	nt	nt	nt
O=S(=O)(Nc1nccs1)c1ccc(Br)cc1	0%	8%	-36%	-3	2	-20%
COc1ccc(NC(=O)CN2CCC(NC(=O)c3ccco3)CC2)c([N+](=O)[O-])c1	1%	-3%	2%	-3	-5	11%
CC(=O)Nc1ccc(-c2cc3ccccc3o2)cc1	-5%	-7%	-9%	43*	105*	2%
CCCOc1ccc(C2=NNC(=O)CC2)cc1	-1%	-9%	-8%	15*	12	14%
COc1ccc(NS(=O)(=O)c2ccc(-n3cnnn3)cc2)cc1OC	-4%	3%	-14%	-4	6	24%
Cc1nc(NC(=O)c2ccccc2)sc1-c1csc(N)n1	-20%	1%	-38%	29*	48*	-15%
COc1ccc(-c2cc3c(nn2)-c2ccccc2C3=O)cc1	-2%	?	-8%	-4	-25	-15%
COc1cc(C(=S)N2CCCC2)ccc1O	2%	-6%	-15%	-2	-5	-2%
Nc1ccccc1C(=O)NN=Cc1cccnc1	nt	nt	nt	nt	nt	30%
Fc1ccc(NC(=S)NCCc2ccccc2)c(F)c1F	-21%	-5%	-21%	35*	109*	23%
COCCNC(=S)Nc1ccc2nc(N3CCCC3)cc(C)c2c1	5%	-1%	10µM*	-4	6	20%
O=C(CCS(=O)(=O)c1ccc(Br)cc1)Nc1ccc2c(c1)OCO2	6%	-2%	-13%	15*	36	14%
COc1ccc(C2CC(=O)N(CC(=O)NCC3CCCO3)c3ccccc3S2)cc1 (centres undefined)	0%	-8%	82%	34*	72	9%
CCOc1nc(NC(=O)NS(=O)(=O)Oc2ccccc2)nc(-c2ccccc2)n1	nt	1%	nt	nt	nt	nt
Cc1ccc(-c2cc(C(=O)Nc3cccnc3)[nH]n2)c(O)c1C	0%	3%	-30%	39*	100*	62%
Cc1noc(C)c1CN1C(=O)c2cccc([N+](=O)[O-])c2C1=O	4%	1%	-13%	5	14	5%
